Test results from PubChem BioAssay (NCATS).
Records with an inconclusive call do not appear. Activity calls are given as the source filed them. The call rests on the fitted dose curve; in most records, active means well fitted curve in the direction sought with a large enough effect; inconclusive means small, poorly fitted or top-dose-only effect, or another doubt; inactive means no such curve, though single readings can be large; an effect the other way counts as inactive or inconclusive.

Columns and labels:
[1] = target: Glutathione peroxidase 1 (Homo sapiens) (UniProt P07203); assay: Primary qHTS Assay for Inhibitors of Recombinant Selenoprotein Glutathione Peroxidase 1 (GPX1) (AID 1845191); conditions: recombinant GPX1, GR-coupled NADPH fluorescence, 15 min; series mostly up to 48.8 µM; further: nearly all actives have a fitted effect of over 65% in size; on activity, negative = inhibition: on the % scale 0 is the no-effect control and ±100 the full control effect
How it was run: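 GPX1 10 nM, GR 100 nM, GSH 1 mM, NADPH 0.5 mM, CHP 0.5 mM (final). 30-min cpd preincubation, RT. Ex340/Em450 read t=0, t=15 min.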

[2] = target: Phospholipid hydroperoxide glutathione peroxidase GPX4 (Homo sapiens) (UniProt P36969); assay: Primary qHTS Assay for Inhibitors of Recombinant Selenoprotein Glutathione Peroxidase 4 (GPX4) (AID 1845192); conditions: recombinant GPX4, GR-coupled NADPH fluorescence, 15 min; series mostly up to 50 µM; further: nearly all actives have a fitted effect of over 65% in size; on activity change, negative = inhibition: on the % scale 0 is the no-effect control and ±100 the full control effect
How it was run: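 qHTS, GR-coupled: GPX4 200 nM + cpd 30 min RT → GSH 1 mM, NADPH 0.5 mM, GR 100 nM → CHP 0.5 mM start; fluor 340/450 at t0 and t15 min; no-enzyme wells as control.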

[3] = target: Luciferin 4-monooxygenase (Photinus pyralis) (UniProt P08659); assay: Primary firefly luciferase (FLuc) qHTS assay for identification of artifact compounds. (AID 1845220); conditions: purified firefly luciferase, luminescence, 5 min; series mostly up to 54.1 µM; further: nearly all actives have a fitted effect of over 60% in size; further: potency means the concentration at half of the fitted maximal effect;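 on activity change, negative = inhibition: plate controls were DMSO vehicle for no effect and no enzyme for full effect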
How it was run: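 qHTS, 15 min compound preincubation with substrate (10 uM luciferin, 10 uM ATP) at RT, then 10 nM FLuc; 5 min; luminescence; % inhibition vs no-enzyme/DMSO controls, 4-parameter Hill fit.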

[4] = Primary fluorescence-based thiol-reactive (MSTI) qHTS assay for identification of artifact compounds. (AID 1845221); conditions: MSTI thiol-reactivity probe, 1 h; series mostly up to 53.8 µM; further: nearly all actives have a fitted effect of over 65% in size; further: potency means the concentration at half of the fitted maximal effect;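 on activity change, negative = thiol reactive: thiol-reactive compounds lower the probe fluorescence signal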
How it was run: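 qHTS titration of compound; 4 uM MSTI, PBS pH 7.4, 2% DMSO; 1 h RT, dark; fluorescence 525/598 nm; normalized to Acetyl-MSTI and MSTI; 4-parameter Hill fit.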

[5] = system: Nanoluciferase (engineered Oplophorus gracilirostris luciferase); assay: Primary Nanoluciferase (NLuc) qHTS assay for identification of artifact compounds. (AID 1845222); conditions: NLuc-conditioned medium, Nano-Glo luminescence, 5 min; series mostly up to 54.1 µM
How it was run: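 Luminescence read-out of secreted NLuc in S16 cell conditioned medium (1:55); compounds tested with 15 min RT preincubation, then Nano-Glo substrate 1:100, 5 min. % inhibition vs no-enzyme and DMSO controls, 4-parameter Hill fit.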

[6] = Primary redox qHTS assay for identification of artifact compounds. (AID 1845223); conditions: Amplex Red/HRP redox cycling with DTT, fluorescence; series mostly up to 53.8 µM;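 further: 0% = DMSO and 100% = reference compound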
How it was run: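 Redox-cycling detection via DTT (250 uM final) oxidation coupled to Amplex Red (25 uM)/HRP (250 mU/mL) in HBSS. 15 min preincubation plus 30 min after DTT, room temperature. Ex/Em 525/598 nm; 4-parameter Hill fit against DMSO and 10 uM DA3003.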

Sequence of Phospholipid hydroperoxide glutathione peroxidase GPX4 (Homo sapiens) (P36969 whole entry, looked up): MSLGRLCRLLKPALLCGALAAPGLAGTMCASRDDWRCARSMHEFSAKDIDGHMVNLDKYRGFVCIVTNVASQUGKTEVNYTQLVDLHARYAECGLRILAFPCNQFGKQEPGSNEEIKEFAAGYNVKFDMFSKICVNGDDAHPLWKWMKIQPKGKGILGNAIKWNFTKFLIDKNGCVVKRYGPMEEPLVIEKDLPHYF
Sequence of Glutathione peroxidase 1 (Homo sapiens) (P07203 whole entry, looked up): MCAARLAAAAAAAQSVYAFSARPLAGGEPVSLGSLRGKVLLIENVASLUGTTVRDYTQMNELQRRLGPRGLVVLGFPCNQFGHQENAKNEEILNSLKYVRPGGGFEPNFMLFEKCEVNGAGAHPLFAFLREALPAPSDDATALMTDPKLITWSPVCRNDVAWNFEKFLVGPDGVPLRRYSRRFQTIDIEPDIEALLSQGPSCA

C=C1C[C@]23C[C@H]1[C@@H](O)C[C@H]2[C@@]12C=C[C@H](O)[C@@](C)(C(=O)O1)[C@H]2[C@@H]3C(=O)O
inactive: Potency [1] | Potency [2] | Potency [3] | Potency [4] | Potency [5] | Potency [6]

COCCOc1cnc2ccn([C@H](C)c3nnc4c(F)cc(-c5cnn(C)c5)cn34)c(=O)c2c1
inactive: Potency [1] | Potency [2] | Potency [3] | Potency [4] | Potency [5]

C[C@@H]1O[C@@H](O[C@H]2[C@H](O[C@H]3CC[C@@]4(C)C(CC[C@]5(C)C4CC=C4[C@@H]6CC(C)(C)CC[C@]6(C(=O)O[C@@H]6OC[C@H](O)[C@H](O)[C@H]6O[C@@H]6O[C@@H](C)[C@H](O[C@@H]7O[C@H](CO)[C@@H](O)[C@H](O)[C@H]7O)[C@H](O)[C@H]6O)[C@H](O)C[C@]45C)C3(C)C)O[C@H](CO)[C@@H](O[C@@H]3OC[C@@H](O)[C@H](O)[C@H]3O)[C@@H]2O)[C@H](O)[C@H](O)[C@H]1O (stereo not given in full)
inactive: activity, negative = inhibition [1] -13.9% [at 9.52 µM] | outcome [2] inactive [at 9.73 µM] | activity change, negative = inhibition [3] -1.49% [at 11.6 µM] | activity change, negative = thiol reactive [4] 113% [at 11.5 µM] | activity, negative = inhibition [5] 3.16% [at 11.6 µM]

CC(C)=CCC/C(C)=C/CO[C@@H]1O[C@H](CO)[C@@H](OC(=O)/C=C/c2ccc(O)cc2)[C@H](O[C@@H]2O[C@@H](C)[C@H](O)[C@@H](O)[C@H]2O)[C@H]1O
inactive: Potency [1] | Potency [2] | Potency [3] | Potency [4] | Potency [5]

CC1=CC(=O)[C@H]2C(C)(C)CCC[C@]2(C)[C@@]1(O)CO
inactive: Potency [1] | Potency [2] | Potency [3] | Potency [4] | Potency [5]

CC(C)[C@@H](CS(=O)(=O)C(C)C)N1C(=O)[C@@](C)(CC(=O)O)C[C@H](c2cccc(Cl)c2)[C@H]1c1ccc(Cl)cc1
inactive: Potency [1] | Potency [2] | Potency [3] | Potency [4] | Potency [5]

C=C1CCC2C(C)(C(=O)O)CCCC2(C)C1CCC(C)CC(=O)O (stereo not given)
inactive: Potency [1] | Potency [2] | Potency [3] | Potency [4] | Potency [5]

Cc1ccc(C(=O)Nc2noc3ccccc23)cc1
active: Potency [3] 0.0849 µM
inactive: Potency [1] | Potency [2] | Potency [4] | Potency [5] | Potency [6]

COC1CC(O[C@H]2CC[C@@]3(C)C(=CC[C@]4(O)C3[C@H](OC(C)=O)[C@@H](OC(=O)c3ccccc3)[C@]3(C)[C@@H](C(C)=O)CC[C@@]34O)C2)OC(C)C1OC1CC(OC)C(OC2CC(OC)C(OC3OC(C)C(OC4OC(CO)C(O)C(O)C4O)C(OC)C3O)C(C)O2)C(C)O1 (stereo not given in full)
inactive: outcome [1] inactive [at 9.52 µM] | activity change, negative = inhibition [2] -9.45% [at 9.73 µM] | outcome [3] inactive [at 11.6 µM] | activity change, negative = thiol reactive [4] 29.9% [at 11.5 µM] | activity, negative = inhibition [5] 2.42% [at 11.6 µM]

C[C@H](CCC(=O)O)[C@H]1CC[C@H]2[C@@H]3C[C@H](O)[C@@H]4C[C@H](O)CC[C@]4(C)[C@H]3CC[C@]12C
inactive: Potency [1] | Potency [2] | Potency [3] | Potency [4] | Potency [5]

O=C1NC(=O)C(c2cn3c4c(cccc24)CCC3)C1c1c[nH]c2ccccc12 (stereo not given)
inactive: Potency [1] | Potency [2] | Potency [3] | Potency [4] | Potency [5] | Potency [6]

CN1CCN(C(=O)c2ccc3cc(CCNc4ncnc5ccc(C#N)cc45)ccc3c2)CC1
inactive: Potency [1] | Potency [2] | Potency [3] | Potency [4] | Potency [5]

COc1ccc(-c2ccc(-c3cn(C(=O)N4CCCCC4c4ccccc4)nn3)cc2)cc1 (stereo not given)
inactive: Potency [1] | Potency [2] | Potency [3] | Potency [4] | Potency [5] | Potency [6]

CC1(C)CC[C@]2(C(=O)OC3OC(CO)C(O)C(O)C3O)CC[C@]3(C)C(=CCC4[C@@]5(C)CC[C@H](OC6OC(C(=O)O)C(O)C(OC7OC(CO)C(O)C(O)C7O)C6O)C(C)(C)C5CC[C@]43C)C2C1 (stereo not given in full)
inactive: Potency [1] | Potency [2] | activity change, negative = inhibition [3] 2.81% [at 11.6 µM] | activity change, negative = thiol reactive [4] 338% [at 11.5 µM] | activity, negative = inhibition [5] 2.64% [at 11.6 µM] | redox activity (% of DA3003) [6] 0.227% [at 11.5 µM]

CC1(C)CC[C@]2(C(=O)O[C@@H]3O[C@H](CO[C@@H]4O[C@H](CO)[C@@H](O)[C@H](O)[C@H]4O[C@@H]4O[C@H](CO)[C@H](O)[C@H](O)[C@H]4O)[C@@H](O)[C@H](O[C@@H]4O[C@H](CO)[C@@H](O)[C@H](O)[C@H]4O)[C@H]3O)CC[C@]3(C)C(=CCC4[C@@]5(C)CC[C@H](O[C@@H]6OC[C@@H](O)[C@H](O)[C@H]6O)[C@@](C)(C(=O)O)C5CC[C@]43C)[C@@H]2C1 (stereo not given in full)
inactive: outcome [1] inactive [at 9.52 µM] | outcome [2] inactive [at 9.73 µM] | activity change, negative = inhibition [3] 3.08% [at 11.6 µM] | activity change, negative = thiol reactive [4] 79.6% [at 11.5 µM] | activity, negative = inhibition [5] 0.986% [at 11.6 µM]

Cc1ccc(NC(=O)C(=O)NC2CC(C)(C)NC(C)(C)C2)cc1
inactive: Potency [1] | Potency [2] | Potency [3] | Potency [4] | Potency [5] | Potency [6]

CC1(C)CC[C@@]2(C(=O)O[C@@H]3O[C@H](CO)[C@@H](O)[C@H](O)[C@H]3O)C(C1)C1=CCC3[C@@]4(C)CC[C@@H](O[C@@H]5O[C@H](C(=O)O)[C@@H](O[C@@H]6OC[C@@H](O)[C@H](O)[C@H]6O)[C@H](O[C@@H]6OC[C@](O)(CO)[C@H]6O)[C@H]5O)C(C)(C)C4CC[C@@]3(C)[C@]1(C)C[C@H]2O (stereo not given in full)
inactive: Potency [1] | Potency [2] | outcome [3] inactive [at 11.6 µM] | activity change, negative = thiol reactive [4] 54.8% [at 11.5 µM] | activity, negative = inhibition [5] 1.29% [at 11.6 µM]

CN1CCc2nc(C(=O)N[C@@H]3C[C@@H](C(=O)N(C)C)CC[C@@H]3NC(=O)C(=O)Nc3ccc(Cl)cn3)sc2C1
inactive: Potency [1] | Potency [2] | Potency [3] | Potency [4] | Potency [5]

C=C1CC[C@@H]2[C@](C)(CO[C@@H]3O[C@H](CO)[C@@H](O)[C@H](O)[C@H]3O)[C@H](O)CC[C@@]2(C)[C@@H]1C/C=C1/C(=O)OC[C@H]1O
inactive: Potency [1] | Potency [2] | Potency [3] | Potency [5] | Potency [6]
active: Potency [4] 13 µM

CC1=CC(=O)[C@]2(O[C@@H]3O[C@@H](C)[C@H](O)[C@@H](O)[C@H]3OC(=O)/C=C/c3ccccc3)C=CO[C@@H](O[C@@H]3O[C@H](CO)[C@@H](O)[C@H](O)[C@H]3O)[C@H]12
active: Potency [4] 2.51 µM
inactive: Potency [1] | Potency [2] | Potency [3] | Potency [5] | Potency [6]

CC(C)=CCCC1(C)C=Cc2c(c(C)cc3c2[nH]c2ccccc23)O1 (stereo not given)
active: Potency [4] 2.93 µM
inactive: Potency [1] | Potency [2] | Potency [3] | Potency [5] | Potency [6]

C=CC(C)(CC/C=C(\C)C(=O)OC)OC1OC(COC(=O)CC(C)(O)CC(=O)O)C(OC2OC(CO)C(O)C(O)C2O)C(O)C1O (stereo not given)
inactive: Potency [1] | Potency [2] | Potency [3] | Potency [4] | Potency [5] | Potency [6]
